From PubChem BioAssay AID624297 (National Center for Advancing Translational Sciences (NCATS), 2012)
Out of some 340,000 compounds screened, about 6,200 (1.8%) were called active. Roughly 10% stayed inconclusive and do not appear here. Calls come from the whole dose curve; as a rule, active = well fitted activation curve with a large enough effect; inconclusive = small, poorly fitted or top-dose-only effect; inactive = no such curve, though single readings can be large or run the other way. This excerpt belongs to a sample that is enriched for actives.

test: A quantitative high throughput screen for small molecules that induce DNA re-replication in SW480 colon adenocarcinoma cells.; note: nearly all actives have a fitted effect of over 55% in size; for re-replication activation: % of control where 0% means no effect; conditions: Hoechst DNA content imaging, 48 h; series mostly up to 46.1 µM; re-replication activation: at the top concentration
Method in brief: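 DNA re-replication was detected as more nuclei of elevated Hoechst intensity after 48 hr exposure to compound (23 nL pinned per well of 250 cells).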
Potency is the fitted concentration of half-maximal effect.

Potency, active:
CCc1ccc(C(=O)C(C)OC(=O)CN2C(=O)NC3(CCCC3)C2=O)cc1 (stereo not drawn) 3.26 µM, CCN(CC)c1ccc(C(=O)N/N=C/c2ccc(N3CCOCC3)cc2)cc1 18.4 µM, O=C(CCN1CCCCC1)N=Nc1c(O)[nH]c2ccccc12 18.4 µM, Nc1ccc2nc3c(=O)[nH]c(=S)[nH]c3nc2c1 4.61 µM, CCOc1ccc(NC(=O)CN(C)C(=O)c2cccc(S(=O)(=O)N3CCCC3)c2)cc1OCC 6.51 µM, Cc1ccc(SC(CC(=O)c2ccc(C(C)(C)C)cc2)C(=O)O)cc1 (stereo not drawn) 20.6 µM

re-replication activation, inactive:
COC(=O)Cc1csc(Nc2c(C)n(C)n(-c3ccccc3)c2=O)n1 -10.6%, COc1ccc(C(=O)OCc2cc(=O)n3ccsc3n2)cc1F -5.06%, Cc1cc(C)nc(N/N=C/c2ccncc2)n1 -5.1%, Cc1cccc(C(=O)OCC(=O)NC(C)C2CC3CCC2C3)c1O (stereo not drawn) -17.9%, NC(=O)c1ncn([C@@H]2O[C@H](CN=C3NS(=O)(=O)c4ccccc43)[C@@H](O)[C@H]2O)n1 -0.422%, c1ccc2sc(NN=C3CCCC3)nc2c1 1.2%, CN(C)c1ccc(CSc2ccccc2)cc1 -9.06%, CS(=O)(=O)Nc1ccccc1C(=O)OCC(=O)NC1CC1 -13.3%, O=[N+]([O-])c1ccc(N=NNc2ccc([N+](=O)[O-])cc2)cc1 -1.61%, O=C(O)C(=Cc1ccccc1[N+](=O)[O-])c1ccccc1 -4%, Cc1cc(NC(=O)CSCC(=O)NC(C)c2ccccc2)no1 (stereo not drawn) -14.6%, Cc1ccccc1NC(=O)c1cc(S(=O)(=O)Nc2cccc(C(=O)O)c2)ccc1Cl -6.95%, Cn1c(N)cc(=O)n(C)c1=S -5.87%, O=C(COc1ccccc1F)Nc1nc(-c2ccccn2)cs1 1.18%, CSc1ncnc2c1ncn2CC(=O)C1CCC2C3CCC4=CC(=O)CCC4(C)C3CCC12C (stereo not drawn) 5.31%, Cc1ccc(-c2cc(=O)c3ccc(Cl)cc3[nH]2)cc1 -0.0496%, C[n+]1cccc(C(=O)O)c1 -9.96%, C#CCOCCOCCOCCNc1nc(N2CCN(C(=O)Cn3cc(CCO)nn3)CC2)nc(N2CCN(C(=O)[C@H](CCCCN)n3cc(CCCC)nn3)CC2)n1 7.81% [at 9.22 µM], Cc1ccc(S(=O)(=O)NC[C@H]2O[C@@H](n3cnc4c(N)ncnc43)[C@H](O)[C@@H]2O)s1 -0.834%, COc1ccc(C(=O)N(C)Cc2ccc(OC)c(OC)c2OC)cc1S(=O)(=O)N1CCOCC1 -16.5%, Cc1ccc(OCC(=O)Nc2ccc(N3CCN(C(=O)c4ccco4)CC3)cc2)c(C)c1 -23.1%, CC(C)c1cc(N=O)cc(C(C)C)c1O 7.87%
